Assay results from article PMC8159961, “Exploring protein hotspots by optimized fragment pharmacophores” (Nature Communications, 2021).

The molecules below were run against 5-HT1A receptor (human, UniProt P08908) (assay: primary screen, binary call; higher = more effect of the substance). Conditions: 10 µM; call rule not given here.
Sequence of 5-HT1A receptor (P08908 whole entry, looked up): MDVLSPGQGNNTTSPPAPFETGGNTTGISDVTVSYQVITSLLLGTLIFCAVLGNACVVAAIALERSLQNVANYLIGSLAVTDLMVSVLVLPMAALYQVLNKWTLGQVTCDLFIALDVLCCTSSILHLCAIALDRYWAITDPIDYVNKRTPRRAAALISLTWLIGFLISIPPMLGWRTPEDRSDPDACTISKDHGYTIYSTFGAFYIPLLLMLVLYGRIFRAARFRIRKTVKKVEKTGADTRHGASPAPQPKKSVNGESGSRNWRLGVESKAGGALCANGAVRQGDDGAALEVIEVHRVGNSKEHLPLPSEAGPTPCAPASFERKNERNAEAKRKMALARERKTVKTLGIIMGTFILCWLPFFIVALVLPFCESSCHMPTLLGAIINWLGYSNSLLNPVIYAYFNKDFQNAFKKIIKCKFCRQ
Design: hit call from the mean of at least two separate experiments
Method: GPCR radioligand binding assays were performed in HEK293 cells with stable expression of human 5-HT1A, 5-HT6, and 5-HT7b receptors (prepared with the use of Lipofectamine 2000). Non-specific binding was defined with 10 µM of 5-HT in 5-HT1AR and 5-HT7R binding experiments, whereas 10 µM of mianserin was used in 5-HT6R assays, respectively. Each compound was tested at 10 µM concentration. Results were expressed as means of at least two separate experiments.
For `N[C@H]1c2ccccc2C[C@H]1CO`, the 5-HT1 was 0 (inactive). In the case of `Oc1ccc(-n2cncn2)cc1`, the 5-HT1 is reported as 0 (inactive). For `CN(C)c1cc(CN)ccn1`, the 5-HT1 was 0 (inactive). In the case of `Cc1nccn1Cc1cccc(C#N)c1`, the 5-HT1 is reported as 0 (inactive). With `C1=C[C@H]2O[C@@H]1c1ccccc12` the 5-HT1 was 0 (inactive). For `COc1cccc(NC2=NCCCCC2)c1`, the 5-HT1 was 0 (inactive). In the case of `Cn1c(CO)nc2ccccc21`, the 5-HT1 is reported as 0 (inactive). With `Oc1cnc(-c2ccccc2)nc1` the 5-HT1 was 0 (inactive). In the case of `CN1CC(=O)NC1=O`, the 5-HT1 is reported as 0 (inactive). For `O=C(O)c1ccc(CN2CCOCC2)cc1`, the 5-HT1 was 0 (inactive). In the case of `FC1(F)CNCC(F)(F)O1`, the 5-HT1 is reported as 0 (inactive). With `Cc1cc(-c2ccccc2)n[nH]1` the 5-HT1 was 0 (inactive). `Cc1nc(-c2ccccc2)cs1` was tested, and the 5-HT1 was 0 (inactive). `N#Cc1ccc(C(=O)N2CCOCC2)cc1` was tested, and the 5-HT1 was 0 (inactive). `Cn1c(N)nc2ccccc21` was tested, and the 5-HT1 was 0 (inactive). `CS(=O)(=O)Nc1ccc(C(=O)O)cc1` was tested, and the 5-HT1 was 0 (inactive). `Fc1ccc2c(C3CCNCC3)c[nH]c2c1` was tested, and the 5-HT1 was 1 (active). In the case of `O=C1CCCc2occc21`, the 5-HT1 is reported as 0 (inactive). In the case of `CS(=O)(=O)c1ccc(OC(F)(F)F)cc1`, the 5-HT1 is reported as 0 (inactive). In the case of `O=C(O)CC1CCC(=O)N1` (stereo not shown), the 5-HT1 is reported as 0 (inactive). In the case of `NC(c1ccccc1)c1ccccc1`, the 5-HT1 is reported as 0 (inactive). In the case of `O=C(CN1CCNCC1)c1ccccc1`, the 5-HT1 is reported as 0 (inactive). `CCN(CC)c1cccc(C)c1` was tested, and the 5-HT1 was 0 (inactive). With `O=C1NC(=O)/C(=C\c2cccs2)N1` the 5-HT1 was 0 (inactive). `NCC1(c2ccccc2)CCOCC1` was tested, and the 5-HT1 was 0 (inactive). `O=C1NC2(CCCC2)Nc2ccccc21` was tested, and the 5-HT1 was 0 (inactive). In the case of `Cc1cc(C)c2c(=O)[nH]n(C)c2n1`, the 5-HT1 is reported as 0 (inactive). For `N#Cc1ccc2ncsc2c1`, the 5-HT1 was 0 (inactive). For `O=C1CSC(Nc2ccc(F)cc2)=N1`, the 5-HT1 was 0 (inactive). In the case of `NC(=O)N1CCC(C(=O)O)CC1`, the 5-HT1 is reported as 0 (inactive). With `CS(=O)(=O)c1ccc(N2CCNCC2)cc1` the 5-HT1 was 0 (inactive). In the case of `CC(=O)c1ccc2c(c1)CNCC2`, the 5-HT1 is reported as 0 (inactive). In the case of `Oc1ccccc1N1CCCCC1`, the 5-HT1 is reported as 0 (inactive). With `Nc1ccc(SC(F)F)cc1` the 5-HT1 was 0 (inactive). In the case of `c1ccc2oc(C3CCCNC3)nc2c1` (stereo not shown), the 5-HT1 is reported as 1 (active). For `CCc1nccn1CC(=O)O`, the 5-HT1 was 0 (inactive). In the case of `CC(=O)c1ccc2c(c1)CCCN2`, the 5-HT1 is reported as 0 (inactive). In the case of `O=C(O)C1CCCN(C(=O)N2CCCC2)C1` (stereo not shown), the 5-HT1 is reported as 0 (inactive). For `O=C(O)c1cnc(-c2ccccc2)s1`, the 5-HT1 was 0 (inactive). For `CCc1ccc(NC2=NCCCS2)cc1`, the 5-HT1 was 0 (inactive).
